# From PubChem BioAssay
# An excerpt weighted towards active compounds, which were near 2.2% of everything screened.
# PvdQ acylase: P. aeruginosa PvdQ acylase inhibition | purified PvdQ acylase, fluorescence plate reader | inhibition, % at 10 µM | hit rate 0.063% among 340,000; in the data active means inhibition above about 30%, passing the limit was not always enough; inconclusive means no clear call, values can overlap the other calls;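 further: 0% = vehicle neutral wells and 100% = reference inhibitor wells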
# pCIP destab: compounds decreasing mouse p/CIP protein stability | F442A p/CIP-EGFP cells, EGFP fluorescence, 16 h | decrease of EGFP signal, % at 10 µM | Q05BA5 | hit rate 0.01% among 290,000 | AID 1984;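 active means EGFP signal decrease of at least 30% at 10 µM or well 3 SD below plate mean, unless failing retest; inactive means the rest, including hits failing retest or dose response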
# HDAC3 inh: inhibitors of human histone deacetylase 3; inhibition, % at 8.3 µM; hit rate 0.15% among 320,000; recombinant HDAC3, fluorogenic peptide/trypsin coupled, fluorescence; O15379; in the data active means inhibition above about 26%, passing the limit was not always enough; inconclusive means no clear call, values can overlap the other calls
# Target sequence (O15379 whole entry, looked up): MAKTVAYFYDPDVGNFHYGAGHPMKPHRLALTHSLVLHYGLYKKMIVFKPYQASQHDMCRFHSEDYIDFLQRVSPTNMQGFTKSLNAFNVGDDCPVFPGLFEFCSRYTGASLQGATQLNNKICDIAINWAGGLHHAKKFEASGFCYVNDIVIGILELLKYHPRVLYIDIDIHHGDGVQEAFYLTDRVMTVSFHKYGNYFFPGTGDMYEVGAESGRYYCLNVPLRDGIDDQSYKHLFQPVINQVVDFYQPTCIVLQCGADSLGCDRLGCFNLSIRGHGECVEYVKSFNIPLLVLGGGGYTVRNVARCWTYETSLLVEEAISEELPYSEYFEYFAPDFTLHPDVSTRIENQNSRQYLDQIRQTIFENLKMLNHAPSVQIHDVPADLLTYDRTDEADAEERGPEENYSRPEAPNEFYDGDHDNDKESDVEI
# PHOSPHO1 block: blocks human PHOSPHO1 phosphatase activity | Q8TCT1 | recombinant PHOSPHO1, absorbance phosphatase assay | inhibition, % at 13.3 µM | hit rate 1.1% among 290,000; in the data active means inhibition above about 60%
# JMJD2C inh: human JMJD2C demethylase inhibition. Q9H3R0. inhibition, % at 2.35 µM. AID 2099. GST-JMJD2C(1-420) H3K9me3 demethylation, DELFIA europium. hit rate 0.069% among 330,000;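 active means more than half of a compound's replicate wells show inhibition beyond 50%, single wells judged on their own value; inconclusive means some, but no more than half, of replicates pass 50% inhibition; inactive means no replicate passes 50% inhibition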;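 further: signal counts dimethyl H3K9 product captured on neutravidin plate; 0% = median of DMSO wells and 100% = 0.3 times that DMSO median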
# Mot1-301 SUMO: SUMOylation pathway inhibition by Mot1-301 growth rescue; S. cerevisiae Mot1-301 growth rescue, ATP luminescence, 38.5C; percent above DMSO median, 100 means doubled; growth rescue, % at 18.8 µM; hit rate 1% among 320,000; AID 2716;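 active means every valid replicate shows activation above 250% relative to neutral control wells; inactive means the rest, any valid replicate at or below 250%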;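 further: OY570 slx delta 5 strain wells were the positive control but not used for scaling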
# An asterisk follows results filed as active; u = inconclusive; x = no result given; + = active, no number; ! = not active in a repeat.
SMILES,PvdQ acylase,pCIP destab,HDAC3 inh,PHOSPHO1 block,JMJD2C inh,Mot1-301 SUMO
CCOc1ccc(CNC2CCCc3ccccc32)cc1 (stereo not drawn),38*,-16,-2,21,-5,x
Cc1ccc2cc(C(c3nnnn3C(C)(C)C)N3CCCC3)c(=O)[nH]c2c1C (stereo not drawn),x,1,x,94*,x,x
Cc1ccc(C(=O)NCc2ccccn2)cc1Cl,-7,-1,-4,60*,-9,-3
CCOC(=O)Nc1sc(C)c(C)c1C(=O)OCC,8,0,8,-7,-2,-7
Cc1nnc(SCc2cc([N+](=O)[O-])cc3c2OCOC3)[nH]c1=O,-13,-8,1,0,6,15
CC(C)(C)OC(=O)NCCCCCc1cn([C@@H](CO)C(=O)NCCCCCCCCCCC(=O)N2CCN(C(=O)OC(C)(C)C)CC2)nn1,-8,x,31*,x,2,-6
CC(=O)OCC(=O)C1CCC2C3CC=C4CC(O)CCC4(C)C3CCC12C (stereo not drawn),5,x,1,x,x,462*
CCCCCCC(=O)N(O)C1CC(=O)N(Cc2ccccc2)C1=O (stereo not drawn),8,-3,78*,-22,-21,14
CCOC(=O)c1c(-c2ccccc2)csc1NC(=O)C1CCCO1 (stereo not drawn),-19,-8,10,72*,8,228
COC(=O)c1ccc(CN2C(=O)c3ccccc3S2(=O)=O)cc1,-14,-8,4,-33,-2,-2
CCc1ccc(N2CSC3=C(C#N)C(c4cccs4)CC(=O)N3C2)cc1 (stereo not drawn),-3,-2,17,73*,3,26
COCCn1nnnc1CN(CCc1ccccc1)Cc1cc2ccc(C)cc2[nH]c1=O,-7,11,4,66*,7,3
CCC(C(=O)NC1CC1)n1nc(C)c2c(C)n(-c3ccccc3)nc2c1=O (stereo not drawn),-12,5,-2,65*,5,-8
COc1cccc(C(=O)CC(C#N)c2ccc(F)cc2)c1 (stereo not drawn),69*,-6,-1,44,13,-13
COc1ccccc1CNC(=O)C1CCCN(S(=O)(=O)c2ccc3c(c2)C(C)(C)C(=O)N3C)C1 (stereo not drawn),-13,-28,-3,41,-10,-9
CCCC(=O)Nc1sc(C(=O)OC)c(C)c1C(N)=O,-9,-5,1,77*,-5,-3
O=C1C=C(c2cc(F)ccc2F)C[C@@H](c2ccc(F)cc2)C1,64*,x,-8,x,18,-14
C/C(=N\NC(=S)Nc1ccccc1C)C1Cc2ccccc2C(=O)O1 (stereo not drawn),6,1,0,-62,-3,-16
CCc1ccc(C2CC(=O)N3CN(c4ccccc4)CSC3=C2C#N)cc1 (stereo not drawn),-4,0,0,86*,3,108
Cc1cnn(C(=O)c2ccccc2Br)c1,x,-4,9,5,85*,6
O=C(Nc1cccnc1)c1ccccc1O,-8,-13,7,5,10,8
COc1ccc(Cc2nn3c(-c4cc(OC)c(OC)c(OC)c4)nnc3s2)cc1,-17,-5,4,-14,-6,-2
Cc1nnc(NC(=O)c2ccccc2Br)s1,-2,1,5,-6,1,302*
CC(=O)Nc1sc(N)nc1-c1ccccc1,-10,1,-6,80*,-7,10
O=c1ccn([C@@H]2O[C@H](CNS(=O)(=O)C3CC3)[C@@H](O)[C@H]2O)c(=O)[nH]1,-24,x,x,x,x,x
SMILES,PvdQ acylase,pCIP destab,HDAC3 inh,PHOSPHO1 block,JMJD2C inh,Mot1-301 SUMO
COc1ccc(OCC(=O)Nc2ccc3c(c2)nc(CCN2CCCC2)n3C)cc1,-19,8,0,51,2,-6
CCc1nnc(NC(=O)CCC(=O)N2CCN(Cc3ccc(C)cc3C)CC2)s1,-10,-16,2,70*,-10,-3
C=CCNc1sc(C(=O)C2CC2)c(N)c1C#N,-3,1,6,44,x,-1
CCCCC(=O)N(Cc1nc2sc(C)c(C)c2c(=O)[nH]1)C1CCCC1,8,-2,2,6,6,+
CSc1cc(SC)ncn1,-5,x,x,x,x,x
CCOC(=O)c1ccccc1NC(=O)COC(=O)CCC(=O)c1ccccc1,-4,-13,3,33,3,-4
Cc1ccc(C)c(NS(=O)(=O)c2ccc(-c3ccc(=O)[nH]n3)o2)c1,-9,8,-6,65*,-1,-1
O=C(c1cccnc1)N1CCN(S(=O)(=O)c2cccc(Cl)c2)CC1,-10,-9,5,36,15,-20
C[n+]1cc[nH]c1SCC(=O)c1ccc(Cl)cc1,-8,-2,6,29,15,-10
Fc1cc(Cl)ccc1NC1=NCCCCC1,-17,10,-14,44,-11,-3
Cc1cccc(C(=O)O/N=C(\N)CS(=O)(=O)c2ccccc2)c1,-4,-8,5,14,-7,4
Cc1ccc(/C(O)=C2\C(=O)C(=O)N(c3cc(C)on3)C2c2cccc(Br)c2)cc1 (stereo not drawn),-20,12,5,46,-4,-12
COc1ccc(N/N=C(/C(C)=O)N2CCCc3ccccc32)cc1,-3,-2,-5,-52,-2,-7
C[n+]1cc[nH]c1SCC(=O)c1ccccc1,-2,-5,3,60*,-1,125
CC(C)(CNC(=S)NCCc1ccccc1)CNC(=S)NCCc1ccccc1,3,5,x,-4,19,x
Cc1nc(-c2ccccc2)sc1-c1n[nH]c(=S)n1C,3,-6,11,29,10,-35
COc1ccc(CNC(=O)C2CCN(S(=O)(=O)c3cccc4nsnc34)CC2)cc1,-11,0,-2,7,-1,0
O=C(CCCN1C(=O)c2ccccc2C1=O)NCCc1ccc(OC(F)F)cc1,-10,-1,-3,31,1,184
C/C(=C\C(=O)c1ccc(Cl)cc1)NCc1ccc2c(c1)OCO2,-6,2,3,85*,2,300
COC(=O)c1ccc(OC(=O)c2cccs2)cc1,55*,-5,63*,-12,-6,-2
O=C(c1ccc(-c2cccc(C(F)(F)F)c2)o1)N1CCCC(C(F)(F)F)C1 (stereo not drawn),-2,x,30*,x,5,-18
COc1cccc(NC(=O)c2cccc(S(=O)(=O)N3CCN(Cc4ccccc4)CC3)c2)c1,6,x,-1,x,15,19
Cn1nccc1C(=O)NC(=S)Nc1cc(Cl)cc(Cl)c1,22,3,0,32,3,334*
CCOC(=O)c1c(-c2ccc(C)o2)csc1N,-8,-10,0,69*,-21,-9
